Data from PMC11006913.
Substitutions are numbered along the chain they refer to.

Key:
Assay in all cases: PBM; 200 nM protein, PBS
Details in all cases: dsDNA, one strand shown
HOXB9 [1] = biological target: HOXB9 (Homo sapiens, UniProt P17482 171-250, T197M)
HOXC9 [2] = biological target: HOXC9 (Homo sapiens, UniProt P31274 178-260, K195R)
VENTX = biological target: T1, VENTX (Homo sapiens, UniProt O95231 78-163)
T1 sequence: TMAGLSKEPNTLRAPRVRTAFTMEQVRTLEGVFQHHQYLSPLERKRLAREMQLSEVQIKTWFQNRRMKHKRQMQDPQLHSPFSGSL

HOXA7 [3] = biological target: HOXA7 (Homo sapiens, UniProt P31268 116-202)
Sequence of HOXA7 (Homo sapiens, UniProt P31268 116-202) (P31268 116-202): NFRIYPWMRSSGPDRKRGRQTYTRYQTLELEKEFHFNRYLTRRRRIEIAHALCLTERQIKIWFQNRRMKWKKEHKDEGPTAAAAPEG

HOXC10 [4] = biological target: HOXC10 (Homo sapiens, UniProt Q9NYD6 254-340)
Sequence of HOXC10 (Homo sapiens, UniProt Q9NYD6 254-340) (Q9NYD6 254-340): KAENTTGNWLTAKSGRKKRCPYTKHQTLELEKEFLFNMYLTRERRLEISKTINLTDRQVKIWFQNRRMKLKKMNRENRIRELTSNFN

PAX4 [5] = biological target: T2, PAX4 (Homo sapiens, UniProt O43316 9-242, R200K)
T2 sequence: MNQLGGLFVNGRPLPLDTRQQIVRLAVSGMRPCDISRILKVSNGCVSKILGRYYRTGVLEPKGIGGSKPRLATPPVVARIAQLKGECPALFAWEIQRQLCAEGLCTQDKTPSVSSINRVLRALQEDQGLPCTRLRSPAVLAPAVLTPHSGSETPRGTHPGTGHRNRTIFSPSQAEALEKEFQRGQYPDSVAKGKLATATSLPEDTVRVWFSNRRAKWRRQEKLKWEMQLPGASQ

PAX4 [6] = biological target: T3, PAX4 (Homo sapiens, UniProt O43316 9-242)
T3 sequence: T2 sequence with K192R

HOXB9 [7] = biological target: HOXB9 (Homo sapiens, UniProt P17482 171-250)
Sequence of HOXB9 (Homo sapiens, UniProt P17482 171-250) (P17482 171-250): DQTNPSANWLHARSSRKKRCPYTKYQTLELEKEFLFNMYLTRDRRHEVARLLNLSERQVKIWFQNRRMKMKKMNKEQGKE

HOXC9 [8] = biological target: HOXC9 (Homo sapiens, UniProt P31274 178-260)
Sequence of HOXC9 (Homo sapiens, UniProt P31274 178-260) (P31274 178-260): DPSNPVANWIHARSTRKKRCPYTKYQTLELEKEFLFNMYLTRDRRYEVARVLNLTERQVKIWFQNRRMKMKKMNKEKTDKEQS

HOXC9 [9] = biological target: HOXC9 (Homo sapiens, UniProt P31274 178-260, R193K)
Sequence of HOXC9 (Homo sapiens, UniProt P31274 178-260, R193K) (P31274 178-260 R193K): as the sequence (P31274 178-260) above, with R16K counted along it

HOXA2 [10] = biological target: HOXA2 (Homo sapiens, UniProt O43364 129-215, R185K)
Sequence of HOXA2 (Homo sapiens, UniProt O43364 129-215, R185K) (O43364 129-215 R185K): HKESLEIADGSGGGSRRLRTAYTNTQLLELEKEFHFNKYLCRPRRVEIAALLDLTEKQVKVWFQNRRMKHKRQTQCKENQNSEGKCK

HOXC10 [11] = biological target: HOXC10 (Homo sapiens, UniProt Q9NYD6 254-340, K271E)
Sequence of HOXC10 (Homo sapiens, UniProt Q9NYD6 254-340, K271E) (Q9NYD6 254-340 K271E): as the sequence (Q9NYD6 254-340) above, with K18E counted along it

VAX1 = VAX1 (Homo sapiens, UniProt Q5SQQ9 86-172)
Sequence of VAX1 (Q5SQQ9 86-172): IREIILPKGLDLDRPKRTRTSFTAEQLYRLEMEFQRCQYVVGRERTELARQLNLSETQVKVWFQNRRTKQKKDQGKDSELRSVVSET

HOXB9 [12] = biological target: HOXB9 (Homo sapiens, UniProt P17482 171-250, R186Q)
Sequence of HOXB9 (Homo sapiens, UniProt P17482 171-250, R186Q) (P17482 171-250 R186Q): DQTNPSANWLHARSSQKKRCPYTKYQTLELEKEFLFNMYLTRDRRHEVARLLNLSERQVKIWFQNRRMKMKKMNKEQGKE

HOXC9 [13] = biological target: HOXC9 (Homo sapiens, UniProt P31274 178-260, R222W)
Sequence of HOXC9 (Homo sapiens, UniProt P31274 178-260, R222W) (P31274 178-260 R222W): as the sequence (P31274 178-260) above, with R45W counted along it

PAX4 [14] = biological target: T4, PAX4 (Homo sapiens, UniProt O43316 9-242, R227W)
T4 sequence: T2 sequence with K192R, R219W

HOXA2 [15] = biological target: HOXA2 (Homo sapiens, UniProt O43364 129-215, Y150S)
Sequence of HOXA2 (Homo sapiens, UniProt O43364 129-215, Y150S) (O43364 129-215 Y150S): as the sequence (O43364 129-215 R185K) above, with Y22S, K57R counted along it

HOXA7 [16] = biological target: HOXA7 (Homo sapiens, UniProt P31268 116-202, W177C)
Sequence of HOXA7 (Homo sapiens, UniProt P31268 116-202, W177C) (P31268 116-202 W177C): as the sequence (P31268 116-202) above, with W62C counted along it

HOXA2 [17] = biological target: HOXA2 (Homo sapiens, UniProt O43364 129-215)
Sequence of HOXA2 (Homo sapiens, UniProt O43364 129-215) (O43364 129-215): as the sequence (O43364 129-215 R185K) above, with K57R counted along it

HOXB6 = HOXB6 (Homo sapiens, UniProt P17509 132-218)
Sequence of HOXB6 (P17509 132-218): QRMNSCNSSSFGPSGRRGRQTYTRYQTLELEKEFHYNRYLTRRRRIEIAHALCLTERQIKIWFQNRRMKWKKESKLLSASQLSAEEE

Sequence of HOXB9 (Homo sapiens, UniProt P17482 171-250, T197M) (P17482 171-250 T197M): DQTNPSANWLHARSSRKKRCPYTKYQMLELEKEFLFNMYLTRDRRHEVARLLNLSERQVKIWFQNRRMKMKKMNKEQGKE
Sequence of HOXC9 (Homo sapiens, UniProt P31274 178-260, K195R) (P31274 178-260 K195R): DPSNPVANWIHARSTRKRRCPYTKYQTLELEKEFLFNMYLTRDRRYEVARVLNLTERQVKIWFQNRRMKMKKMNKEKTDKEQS

| Sequence | binding signal (HOXB9 [1]) | binding signal (HOXC9 [2]) | binding signal (VENTX) | binding signal (HOXA7 [3]) | binding signal (HOXC10 [4]) | binding signal (PAX4 [5]) | binding signal (PAX4 [6]) | binding signal (HOXB9 [7]) | binding signal (HOXC9 [8]) | binding signal (HOXC9 [9]) | binding signal (HOXA2 [10]) | binding signal (HOXC10 [11]) | binding signal (VAX1) | binding signal (HOXB9 [12]) | binding signal (HOXC9 [13]) | binding signal (PAX4 [14]) | binding signal (HOXA2 [15]) | binding signal (HOXA7 [16]) | binding signal (HOXA2 [17]) | binding signal (HOXB6) |
| --- | --- | --- | --- | --- | --- | --- | --- | --- | --- | --- | --- | --- | --- | --- | --- | --- | --- | --- | --- | --- |
| GATAATTA | 10.5 upbm affinity estimate (log intensity, higher = more binding, comparable within an allelic series) | 12.9 upbm affinity estimate (log intensity, higher = more binding, comparable within an allelic series) | 12.8 upbm affinity estimate (log intensity, higher = more binding, comparable within an allelic series) | 12.2 upbm affinity estimate (log intensity, higher = more binding, comparable within an allelic series) | 12.2 upbm affinity estimate (log intensity, higher = more binding, comparable within an allelic series) | 12 upbm affinity estimate (log intensity, higher = more binding, comparable within an allelic series) | 12.6 upbm affinity estimate (log intensity, higher = more binding, comparable within an allelic series) | 11.9 upbm affinity estimate (log intensity, higher = more binding, comparable within an allelic series) | 12.8 upbm affinity estimate (log intensity, higher = more binding, comparable within an allelic series) | 12.8 upbm affinity estimate (log intensity, higher = more binding, comparable within an allelic series) | 13.8 upbm affinity estimate (log intensity, higher = more binding, comparable within an allelic series) | 12.2 upbm affinity estimate (log intensity, higher = more binding, comparable within an allelic series) | 13.7 upbm affinity estimate (log intensity, higher = more binding, comparable within an allelic series) | 11.8 upbm affinity estimate (log intensity, higher = more binding, comparable within an allelic series) | 11.1 upbm affinity estimate (log intensity, higher = more binding, comparable within an allelic series) | 11.2 upbm affinity estimate (log intensity, higher = more binding, comparable within an allelic series) | 10.9 upbm affinity estimate (log intensity, higher = more binding, comparable within an allelic series) | 9.01 upbm affinity estimate (log intensity, higher = more binding, comparable within an allelic series) | 13.2 upbm affinity estimate (log intensity, higher = more binding, comparable within an allelic series) | 12.5 upbm affinity estimate (log intensity, higher = more binding, comparable within an allelic series) |
| GCAATTAA | 10.5 upbm affinity estimate (log intensity, higher = more binding, comparable within an allelic series) | 13.1 upbm affinity estimate (log intensity, higher = more binding, comparable within an allelic series) | 12.8 upbm affinity estimate (log intensity, higher = more binding, comparable within an allelic series) | 12.3 upbm affinity estimate (log intensity, higher = more binding, comparable within an allelic series) | 12.4 upbm affinity estimate (log intensity, higher = more binding, comparable within an allelic series) |  |  | 12.6 upbm affinity estimate (log intensity, higher = more binding, comparable within an allelic series) | 13.1 upbm affinity estimate (log intensity, higher = more binding, comparable within an allelic series) | 13 upbm affinity estimate (log intensity, higher = more binding, comparable within an allelic series) | 13.4 upbm affinity estimate (log intensity, higher = more binding, comparable within an allelic series) | 12.6 upbm affinity estimate (log intensity, higher = more binding, comparable within an allelic series) | 13.2 upbm affinity estimate (log intensity, higher = more binding, comparable within an allelic series) | 12.4 upbm affinity estimate (log intensity, higher = more binding, comparable within an allelic series) | 11.1 upbm affinity estimate (log intensity, higher = more binding, comparable within an allelic series) |  | 10.8 upbm affinity estimate (log intensity, higher = more binding, comparable within an allelic series) | 8.72 upbm affinity estimate (log intensity, higher = more binding, comparable within an allelic series) | 12.6 upbm affinity estimate (log intensity, higher = more binding, comparable within an allelic series) | 12.7 upbm affinity estimate (log intensity, higher = more binding, comparable within an allelic series) |
| AAATTAAT | 10.1 upbm affinity estimate (log intensity, higher = more binding, comparable within an allelic series) | 12.6 upbm affinity estimate (log intensity, higher = more binding, comparable within an allelic series) |  | 11.3 upbm affinity estimate (log intensity, higher = more binding, comparable within an allelic series) |  | 11.9 upbm affinity estimate (log intensity, higher = more binding, comparable within an allelic series) | 12.4 upbm affinity estimate (log intensity, higher = more binding, comparable within an allelic series) | 11.8 upbm affinity estimate (log intensity, higher = more binding, comparable within an allelic series) |  | 12.5 upbm affinity estimate (log intensity, higher = more binding, comparable within an allelic series) |  |  | 12.7 upbm affinity estimate (log intensity, higher = more binding, comparable within an allelic series) | 11.5 upbm affinity estimate (log intensity, higher = more binding, comparable within an allelic series) |  | 11.1 upbm affinity estimate (log intensity, higher = more binding, comparable within an allelic series) |  | 8.83 upbm affinity estimate (log intensity, higher = more binding, comparable within an allelic series) |  | 11.8 upbm affinity estimate (log intensity, higher = more binding, comparable within an allelic series) |
| ACCAATTA | 9.73 upbm affinity estimate (log intensity, higher = more binding, comparable within an allelic series) |  | 12.8 upbm affinity estimate (log intensity, higher = more binding, comparable within an allelic series) | 11.2 upbm affinity estimate (log intensity, higher = more binding, comparable within an allelic series) |  | 11.6 upbm affinity estimate (log intensity, higher = more binding, comparable within an allelic series) | 12.2 upbm affinity estimate (log intensity, higher = more binding, comparable within an allelic series) | 11.1 upbm affinity estimate (log intensity, higher = more binding, comparable within an allelic series) |  |  | 13.2 upbm affinity estimate (log intensity, higher = more binding, comparable within an allelic series) |  | 12.8 upbm affinity estimate (log intensity, higher = more binding, comparable within an allelic series) | 10.9 upbm affinity estimate (log intensity, higher = more binding, comparable within an allelic series) |  | 10.8 upbm affinity estimate (log intensity, higher = more binding, comparable within an allelic series) | 10.9 upbm affinity estimate (log intensity, higher = more binding, comparable within an allelic series) | 8.84 upbm affinity estimate (log intensity, higher = more binding, comparable within an allelic series) | 12.1 upbm affinity estimate (log intensity, higher = more binding, comparable within an allelic series) | 11.7 upbm affinity estimate (log intensity, higher = more binding, comparable within an allelic series) |
| CAATTAAA | 10.2 upbm affinity estimate (log intensity, higher = more binding, comparable within an allelic series) | 12.9 upbm affinity estimate (log intensity, higher = more binding, comparable within an allelic series) | 12.3 upbm affinity estimate (log intensity, higher = more binding, comparable within an allelic series) | 11.8 upbm affinity estimate (log intensity, higher = more binding, comparable within an allelic series) | 12.5 upbm affinity estimate (log intensity, higher = more binding, comparable within an allelic series) |  |  | 12.3 upbm affinity estimate (log intensity, higher = more binding, comparable within an allelic series) | 12.9 upbm affinity estimate (log intensity, higher = more binding, comparable within an allelic series) | 12.8 upbm affinity estimate (log intensity, higher = more binding, comparable within an allelic series) |  | 12.3 upbm affinity estimate (log intensity, higher = more binding, comparable within an allelic series) | 12.8 upbm affinity estimate (log intensity, higher = more binding, comparable within an allelic series) | 12 upbm affinity estimate (log intensity, higher = more binding, comparable within an allelic series) | 11.3 upbm affinity estimate (log intensity, higher = more binding, comparable within an allelic series) |  |  | 8.84 upbm affinity estimate (log intensity, higher = more binding, comparable within an allelic series) |  | 12.1 upbm affinity estimate (log intensity, higher = more binding, comparable within an allelic series) |
| ATAATTGA | 9.97 upbm affinity estimate (log intensity, higher = more binding, comparable within an allelic series) |  |  | 11.2 upbm affinity estimate (log intensity, higher = more binding, comparable within an allelic series) |  |  |  |  |  |  |  |  |  |  |  |  |  | 8.94 upbm affinity estimate (log intensity, higher = more binding, comparable within an allelic series) |  | 11.7 upbm affinity estimate (log intensity, higher = more binding, comparable within an allelic series) |
| CCCTACGG |  | 9.6 upbm affinity estimate (log intensity, higher = more binding, comparable within an allelic series) | 8.36 upbm affinity estimate (log intensity, higher = more binding, comparable within an allelic series) |  |  |  |  |  | 9.63 upbm affinity estimate (log intensity, higher = more binding, comparable within an allelic series) | 9.67 upbm affinity estimate (log intensity, higher = more binding, comparable within an allelic series) |  |  |  |  | 9.62 upbm affinity estimate (log intensity, higher = more binding, comparable within an allelic series) |  |  |  |  |  |
| ATCAATTA | 10.1 upbm affinity estimate (log intensity, higher = more binding, comparable within an allelic series) | 12.5 upbm affinity estimate (log intensity, higher = more binding, comparable within an allelic series) | 12.7 upbm affinity estimate (log intensity, higher = more binding, comparable within an allelic series) | 11.7 upbm affinity estimate (log intensity, higher = more binding, comparable within an allelic series) |  | 11.8 upbm affinity estimate (log intensity, higher = more binding, comparable within an allelic series) | 12.4 upbm affinity estimate (log intensity, higher = more binding, comparable within an allelic series) | 11.7 upbm affinity estimate (log intensity, higher = more binding, comparable within an allelic series) | 12.6 upbm affinity estimate (log intensity, higher = more binding, comparable within an allelic series) | 12.6 upbm affinity estimate (log intensity, higher = more binding, comparable within an allelic series) | 13.6 upbm affinity estimate (log intensity, higher = more binding, comparable within an allelic series) | 11.9 upbm affinity estimate (log intensity, higher = more binding, comparable within an allelic series) | 13.3 upbm affinity estimate (log intensity, higher = more binding, comparable within an allelic series) | 11.5 upbm affinity estimate (log intensity, higher = more binding, comparable within an allelic series) | 11.1 upbm affinity estimate (log intensity, higher = more binding, comparable within an allelic series) | 11 upbm affinity estimate (log intensity, higher = more binding, comparable within an allelic series) | 10.9 upbm affinity estimate (log intensity, higher = more binding, comparable within an allelic series) | 8.98 upbm affinity estimate (log intensity, higher = more binding, comparable within an allelic series) | 12.7 upbm affinity estimate (log intensity, higher = more binding, comparable within an allelic series) | 12.1 upbm affinity estimate (log intensity, higher = more binding, comparable within an allelic series) |
| AATTAACA | 9.97 upbm affinity estimate (log intensity, higher = more binding, comparable within an allelic series) |  | 12.4 upbm affinity estimate (log intensity, higher = more binding, comparable within an allelic series) | 11.3 upbm affinity estimate (log intensity, higher = more binding, comparable within an allelic series) |  | 11.8 upbm affinity estimate (log intensity, higher = more binding, comparable within an allelic series) | 12.5 upbm affinity estimate (log intensity, higher = more binding, comparable within an allelic series) |  |  |  | 13.1 upbm affinity estimate (log intensity, higher = more binding, comparable within an allelic series) |  | 12.9 upbm affinity estimate (log intensity, higher = more binding, comparable within an allelic series) |  |  | 11.2 upbm affinity estimate (log intensity, higher = more binding, comparable within an allelic series) | 11 upbm affinity estimate (log intensity, higher = more binding, comparable within an allelic series) | 8.91 upbm affinity estimate (log intensity, higher = more binding, comparable within an allelic series) | 12.2 upbm affinity estimate (log intensity, higher = more binding, comparable within an allelic series) | 11.7 upbm affinity estimate (log intensity, higher = more binding, comparable within an allelic series) |
| AATTAGTC |  |  |  |  |  | 11.7 upbm affinity estimate (log intensity, higher = more binding, comparable within an allelic series) | 12.2 upbm affinity estimate (log intensity, higher = more binding, comparable within an allelic series) |  |  |  |  |  |  |  |  | 10.9 upbm affinity estimate (log intensity, higher = more binding, comparable within an allelic series) |  |  |  |  |
